Measurements: PubChem BioAssay AID720561 (Broad Institute, 2013)
Entries with a potency or affinity are not part of this list. The source made the active and inactive calls. The rule behind the calls is not given here.

Assay: suppression of HIF-dependent reporter luminescence – cell-based, dry powder samples, 2158-07, ARNT-TACC3 inhibitor project, dose response (AID 720561)
Details: HIF luciferase reporter cells; series mostly up to 50 µM

outcome, inactive:
C=CC1=C(C(=O)O)N2C(=O)[C@@H](NC(=O)/C(=N\O)c3csc(N)n3)[C@H]2SC1 (stereo in doubt)
CC1CCN(S(=O)(=O)c2ccc(C(=O)Nc3nnc(-c4ccccn4)o3)cc2)CC1
CC1CCN(S(=O)(=O)c2ccc(C(=O)Nc3nnc(-c4ccno4)o3)cc2)CC1
O=C(CSc1ccc(-c2ccccn2)nn1)N1CCCC1
O=C(CSc1ccc(-c2ccccn2)nn1)NC1CCCCC1
FC(F)(F)c1cc(-c2nn[nH]n2)cc(C(F)(F)F)c1
O=C(CSc1ccc(-c2ccccn2)nn1)Nc1ccccc1
Cc1c(C(=O)N(C)C)sc2nc(-c3ccccn3)[nH]c(=O)c12
Cc1ccc(C(=O)Nc2nc(-c3ccccn3)cs2)cc1S(=O)(=O)N1CCOCC1
